Reference: paper PMC4336329 (PLoS ONE, 2015)
Among all 310,000 compounds or so, about 14,000 (4.5%) showed an effect of 50% or more. Effects have a minus sign here. This excerpt belongs to a sample that is enriched for strong results.

target: human ether-à-go-go-related gene (hERG) potassium channel (human, UniProt Q12809); experiment: primary screen, population patch clamp on CHO cells stably expressing hERG; higher = less effect of the substance
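Also: peak tail current of the secondary pulse compared with the same well before compound.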

Chain of human ether-à-go-go-related gene (hERG) potassium channel (Q12809 whole entry, looked up): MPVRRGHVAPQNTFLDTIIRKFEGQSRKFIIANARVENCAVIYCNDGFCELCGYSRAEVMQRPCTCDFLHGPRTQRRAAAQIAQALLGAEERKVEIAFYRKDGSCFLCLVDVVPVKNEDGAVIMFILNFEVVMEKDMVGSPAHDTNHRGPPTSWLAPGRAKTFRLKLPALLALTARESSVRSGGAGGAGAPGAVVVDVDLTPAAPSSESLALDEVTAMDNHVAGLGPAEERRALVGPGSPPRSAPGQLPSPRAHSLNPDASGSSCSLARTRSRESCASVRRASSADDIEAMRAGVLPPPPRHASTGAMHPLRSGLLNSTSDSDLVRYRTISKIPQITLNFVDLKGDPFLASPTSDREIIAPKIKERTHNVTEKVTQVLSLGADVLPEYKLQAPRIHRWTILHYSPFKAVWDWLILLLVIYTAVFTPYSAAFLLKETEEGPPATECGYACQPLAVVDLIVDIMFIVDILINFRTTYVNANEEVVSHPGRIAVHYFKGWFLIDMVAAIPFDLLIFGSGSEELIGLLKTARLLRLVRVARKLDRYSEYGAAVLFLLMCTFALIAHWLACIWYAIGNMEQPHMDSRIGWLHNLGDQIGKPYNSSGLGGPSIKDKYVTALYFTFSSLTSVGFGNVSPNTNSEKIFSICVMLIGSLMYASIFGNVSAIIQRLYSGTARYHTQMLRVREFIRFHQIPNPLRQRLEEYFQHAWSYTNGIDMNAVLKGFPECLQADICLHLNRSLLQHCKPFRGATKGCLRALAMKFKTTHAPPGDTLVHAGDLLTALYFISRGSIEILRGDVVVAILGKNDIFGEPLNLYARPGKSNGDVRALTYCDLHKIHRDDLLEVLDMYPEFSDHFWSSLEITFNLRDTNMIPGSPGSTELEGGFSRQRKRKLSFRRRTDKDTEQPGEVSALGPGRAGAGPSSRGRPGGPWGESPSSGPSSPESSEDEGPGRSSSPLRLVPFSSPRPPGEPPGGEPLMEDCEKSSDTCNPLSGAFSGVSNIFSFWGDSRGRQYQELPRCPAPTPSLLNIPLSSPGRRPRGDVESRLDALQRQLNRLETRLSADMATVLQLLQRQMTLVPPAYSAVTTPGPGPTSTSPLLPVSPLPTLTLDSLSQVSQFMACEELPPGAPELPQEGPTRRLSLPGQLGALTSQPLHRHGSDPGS

Row | Compound | hERG current change (%, negative = inhibition) at 10uM [%]
1 | CCOC(=O)CC(NCc1ccc(OC)c(OCC)c1)c1ccc(C)cc1.Cl (stereo not drawn) | -39
2 | N#CCc1nc(CSc2nc3ccccc3s2)cs1 | -2.16
3 | O=C(CCS(=O)(=O)c1cccs1)N1CCCC1 | 3.18
4 | Cc1c2cnn(CC(=O)NCCCN3CC(C)CC(C)C3)c(=O)c2c(C)n1Cc1ccc(Cl)cc1 (stereo not drawn) | -52.6
5 | Cc1ccc(CNC(=O)c2cc3c(s2)CN(Cc2ccccc2)C3)cc1.Cl | 3.85
6 | Cc1cccc(NC(=S)N(C)C2CCCCC2)c1 | 5.51
7 | Cc1cc2cc(CCNC(=O)C(C)C)c(=O)[nH]c2cc1C | 2.03
8 | CCOc1ccccc1C(c1c(O)nc(SC)[nH]c1=O)c1c(O)nc(SC)[nH]c1=O | 5.67
9 | Cc1ccc(C2=NN(S(C)(=O)=O)C(c3cccs3)C2)cc1 (stereo not drawn) | -4.62
10 | COC(=O)Nc1ccc(S(=O)(=O)N(CCO)CC(F)(F)C(F)F)cc1 | 18.3
11 | Cc1ncsc1C(=O)N1N=C2/C(=C/c3ccccc3)CCCC2C1c1ccccc1 (stereo not drawn) | -0.298
12 | Cc1ccc(NCN2C(=O)C3CC=CCC3C2=O)cc1 (stereo not drawn) | 2.67
13 | O=C(c1ccco1)N1CCN(C(=S)NC2CC3CCC2C3)CC1 (stereo not drawn) | -67.3
14 | C/C(=N\Nc1cc(N2CCOCC2)nc(C)n1)c1cccc([N+](=O)[O-])c1 | -60.4
15 | O=S(=O)(c1cccs1)N1CCN(c2ccnc3cc(Cl)ccc23)CC1 | -68.4
16 | Cc1cc(C(=O)NC2CC(C)(C)Cc3c2cnn3-c2cccc(F)c2)nn1C (stereo not drawn) | -2.79
17 | CCOc1cccc(CN2CCC(Oc3ccc(C(=O)N4CCCC4)cc3)CC2)c1 | -27.4
18 | COC(=O)N/N=C/c1ccc(-c2ccc(C)c(Cl)c2)o1 | -6.4
19 | COc1ccccc1C(=O)N/C(=C\c1ccc(Br)cc1)C(=O)NCC(=O)O | 1.78
20 | COc1ccc(Nc2nnc(SCc3cn4c(C)cccc4n3)s2)cc1 | -52.2
21 | CCOC(=O)N1CCN(Cc2ccc(OCC(O)CN3CCCCC3)cc2)CC1 (stereo not drawn) | 15.7
22 | COc1ccc2c(=O)c3c(=O)n(Cc4ccco4)c(-c4ccco4)nc3oc2c1 | -62.4

Row | Compound | hERG current change (%, negative = inhibition) at 10uM [%]
23 | Fc1ccccc1CSc1nnc(-c2cnccn2)n1Cc1ccco1 | -11.2
24 | C=CCc1cccc(C2Nc3ccccc3C(=O)N2O)c1O (stereo not drawn) | 7.52
25 | CCCCCCn1c(CN2CCN(Cc3ccccc3)CC2)nc2c1c(=O)n(C)c(=O)n2C | -71.8
26 | CC(C)C[C@H](NC(=O)c1nc[nH]c1C(=O)NCc1ccccc1)C(=O)OCc1ccccc1 | -7.88
27 | CC(C)C[C@H]1CN=C(Nc2ccccc2)N1CCc1ccc(F)cc1 | -62.4
28 | Cc1ccc2c(c1)c1nnc(SCC(=O)N3CCCc4ccccc43)nc1n2CC(=O)O | 20.2
29 | Cn1cc(CN2CCC(Oc3ccc(C(=O)N4CCCC4)cc3)CC2)cn1 | 9.86
30 | Cc1cccc(C)c1NC(=O)N1CCC(C(=O)c2ccc(F)cc2)CC1 | -22.6
31 | COc1ccc(NC(=O)CSc2nnc(Cc3cccn3C)n2-c2ccc(F)cc2)cc1 | -21.7
32 | COCCn1c(CN2CCN(C(=O)c3ccco3)CC2)nc2c1c(=O)n(C)c(=O)n2C | -9.04
33 | Cc1cc(C)c(S(=O)(=O)NCc2cn3ccccc3n2)c(C)c1 | 4.96
34 | CC(C)C12CN3CCN(CC(C3)/C1=N\NC(=O)Nc1ccccc1)C2 | -16.1
35 | CCc1ccc(NC(=O)CC2C(=O)N(c3ccc(C)cc3)C(=O)N2C2CC2)cc1 (stereo not drawn) | -4.46
36 | CN(CCNC(=O)c1ccc(CS(=O)(=O)c2ccc(Br)cc2)o1)CCc1ccccc1 | -77.5
37 | CCCCn1c(O)c(C(CC)=NCCCN(C)C)c(=O)[nH]c1=O | -29.2
38 | Cc1ccc(C(=O)Nc2cccc(C(F)(F)F)c2)cc1Nc1cncnc1.O=C(O)C(F)(F)F | -74.3
39 | COCCn1c(SCc2cc(=O)n3cc(C)ccc3n2)nc2ccccc2c1=O | 13.7
40 | Cc1cc(C)cc(NC(=O)N2CCC(NC(=O)c3ccc(F)cc3)CC2)c1 | -35.5
41 | Cc1ccccc1NC(=O)Cn1c(C)nc2ccc(N)cc2c1=O | 7.11
42 | NS(=O)(=O)c1ccc(CCNC(=O)c2cc(-c3ccccc3)nc3ccccc23)cc1 | -10.4
43 | COC(=O)c1c(C)[nH]c(C(=O)COc2ccc3ccc(=O)oc3c2)c1C | 11.5
44 | O=C(NC1CCCC1)c1cccc(Cl)c1 | 29.8

Row | Compound | hERG current change (%, negative = inhibition) at 10uM [%]
45 | Cc1cc(NC(=O)CCC(=O)N(CCC(C)C)C(C(=O)NC2CCCC2)c2ccccc2C)no1 (stereo not drawn) | -21.5
46 | Cc1cc(C)c(S(=O)(=O)NCc2cccnc2)c(C)c1 | -2.97
47 | Cc1ccc(C(=O)CCNc2cccc(Br)c2)o1 | 4.71
48 | CC1=CC(C)(C)N(C(=O)CSc2nnc(N)s2)c2ccccc21 | 6.19
49 | CC1=C(C(=O)OCC2CCCO2)C(c2ccccc2Cl)NC(=O)N1 (stereo not drawn) | 14.1
50 | COC(=O)c1cc(NC(=O)CC2NCCNC2=O)cc(C(=O)OC)c1 (stereo not drawn) | 5.72
51 | CCC(=O)N1CCc2cc(Br)cc(S(=O)(=O)N3CCCCC3CC)c21 (stereo not drawn) | 0.791
52 | Cc1ccccc1OCC(=O)OCC(=O)NCc1cccs1 | 1.72
53 | COc1ccc(OCCOC(=O)C(C)NS(=O)(=O)c2ccc(NC(C)=O)cc2)cc1 (stereo not drawn) | -7.73
54 | CCS(=O)(=O)c1ccc(O)c(NC(=O)COc2ccc(OC)cc2)c1 | 1.82
55 | COc1ccc(C2CC(=O)N(c3ccccc3)C3=C2C(=O)CCC3)cc1 (stereo not drawn) | 13.1
56 | Cc1ccc(C)c(NC(=S)NCCN(C2CCCCC2)C2CCCC2)c1 | -68.5
57 | CCOC(=O)[C@H]1[C@H]2COc3ccc(Cl)cc3[C@@H]2N2C(=O)CN(Cc3ccc(Cl)cc3)C(=O)[C@@]12C | 2.8
58 | O=C(c1cnc2n(c1=O)CCS2)N1CCN(C(c2ccccc2)c2ccc(Cl)cc2)CC1 (stereo not drawn) | -52.4
59 | CCOC(=O)N1CCN(Cc2cn[nH]c2-c2ccc(-c3ccccc3)cc2)CC1 | -54.8
60 | COc1ccc(NC(=S)N(CCO)Cc2cc3c(C)cc(C)cc3[nH]c2=O)cc1 | -48.8
61 | O=C(CN1CCCCCC1)Nc1c(Cl)cc(Cl)cc1Cl | -5.28
62 | Cc1ccc(O)c(-c2cc(-c3cccc(F)c3)n[nH]2)c1 | 23.6
63 | Cc1ccc2[nH]c3c(c2c1)CCNC3=O | 4.86
64 | Cc1nnc(SCC(=O)Nc2ccc3c(c2)OCCO3)n1N | 12.4
65 | CN1CCN(CC(=O)NC23CC4CC(CC(C4)C2)C3)CC1.Cl | 4.19
66 | CC(CC1CC(C)(C)OC1=O)C(=O)Nc1ccc([N+](=O)[O-])cc1 (stereo not drawn) | -51.4

Row | Compound | hERG current change (%, negative = inhibition) at 10uM [%]
67 | O=C(CCc1nc(-c2ccccc2)no1)NCc1ccccc1CN1CCOCC1 | -10.5
68 | CC1(C)Cc2c(cnn2-c2ccccc2)C(NC(=O)c2ccc[n+]([O-])c2)C1 (stereo not drawn) | 2.3
69 | COc1ccccc1N1CCN(C(=O)c2cccc(S(=O)(=O)N3CCCCCC3)c2)CC1 | -77
70 | CCC(Sc1nc2ccsc2c(=O)n1-c1ccc(Cl)c(C)c1)C(=O)NCc1ccco1 (stereo not drawn) | -16.8
71 | COc1ccc(O)c(CN2CCN(CCCc3ccccc3)C(CCO)C2)c1 (stereo not drawn) | -68.2
72 | CCOC(=O)c1ccc(N2C(=O)c3n[nH]c(C)c3C2c2cccnc2)cc1 (stereo not drawn) | -17.2
73 | Cc1ccc2ncnc(NCCCCCC(=O)O)c2c1.Cl | 17.4
74 | Cl.O=C(c1ccco1)N(CCCN1CCOCC1)c1nc(-c2ccc(Cl)cc2)cs1 | -13.4
75 | COc1ccc2c(C)c(CCC(=O)NC3CC3)c(=O)oc2c1C | 14.4
76 | FC(F)Sc1ccc(-n2cc(-c3ccc(Cl)cc3)[n+]3c2CCC3)cc1.[Br-] | -74.3
77 | Cc1ccc(C(=O)c2coc3ccc(O)cc23)cc1 | 23.2
78 | Cc1ncc(C(=O)O)c(C(=O)O)c1N | 13.4
79 | CC(C)C(NC(=O)C1CCCCC1)C(=O)Nc1ccc2c(c1)OCCO2 (stereo not drawn) | -1.07
80 | COc1ccc(CCN(C(=O)c2ccc(F)cc2)C2=CC3CCC(C2)N3C)cc1OC.Cl (stereo not drawn) | -46.6
81 | Fc1ccccc1CNc1ccc(Cl)cc1 | -8.14
82 | CC(C)OCCCNC(=O)c1cn(C)c2ccc(S(=O)(=O)N(C)C3CCCCC3)cc2c1=O | -22
83 | Cc1cc(NC(=O)c2cnn3c(C(F)(F)F)cc(-c4ccc(Br)cc4)nc23)no1 | 24.4
84 | CCCCn1c(CCCNC(=O)CC)nc2ccccc21 | -37.3
85 | O=C(c1ccc(F)cc1)C1CCN(C(=S)Nc2ccccc2)CC1 | -28.8
86 | CCCCCC(=O)N1CCN(CCN=CC2=C(O)CC(c3ccc(OC)c(OC)c3)CC2=O)CC1 (stereo not drawn) | -78.8
87 | CC1N(C)c2cc(NC(=O)c3ccco3)ccc2C1(C)C (stereo not drawn) | -13.9
